Screen size: about 5,500 compounds; about 2,000 (36%) were called active. Roughly 18% stayed inconclusive and do not appear here. Cut-off read from the data, not from the text of the source: active = normalized growth mostly below about 0.91 (no sharp cut-off); inconclusive = no clear call, values can overlap the other calls; inactive = mostly above about 0.92. The list shows a part of the results.
Assay: chemical genetic growth profiling, strain panel (AID 1159580);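 note: tested at 20 µM; growth read once vehicle control cultures reached saturation at 30 °C; 1 = growth at the plate median or of vehicle wells; lower values mean less growth of the strain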
Conditions: growth OD

Measured: normalized growth

O=C(Oc1cc(OC(=O)c2ccccc2)c2c(c1)O[C@H](c1ccc(OC(=O)c3ccccc3)c(OC(=O)c3ccccc3)c1)[C@@H](OC(=O)c1ccccc1)C2)c1ccccc1
inactive: S. cerevisiae deletion strains, locus YAL021C, strain ccr4, active compounds read low 1.01 | S. cerevisiae deletion strains, locus YAL026C, strain drs2, active compounds read low 0.998 | S. cerevisiae deletion strains, locus YAL030W, strain snc1, active compounds read low 0.991 | S. cerevisiae deletion strains, locus YBL061C, strain skt5, active compounds read low 0.99 | S. cerevisiae deletion strains, locus YBR009C, strain hhf1, active compounds read low 0.982 | S. cerevisiae deletion strains, locus YBR021W, strain FUR4, active compounds read low 1.07 | S. cerevisiae deletion strains, locus YBR023C, strain chs3, active compounds read low 0.999 | S. cerevisiae deletion strains, locus YBR171W, strain sec66, active compounds read low 0.997 | S. cerevisiae deletion strains, locus YBR229C, strain ROT2, active compounds read low 1.04 | S. cerevisiae deletion strains, locus YBR231C, strain swc5, active compounds read low 0.99 | S. cerevisiae deletion strains, locus YBR279W, strain paf1, active compounds read low 1 | S. cerevisiae deletion strains, locus YCL011C, strain gbp2, active compounds read low 0.987 | S. cerevisiae deletion strains, locus YCL016C, strain dcc1, active compounds read low 0.994 | S. cerevisiae deletion strains, locus YCL029C, strain bik1, active compounds read low 1.05 | S. cerevisiae deletion strains, locus YCL061C, strain MRC1, active compounds read low 0.999 | S. cerevisiae deletion strains, locus YCL069W, strain vba3, active compounds read low 1 | S. cerevisiae deletion strains, locus YCR088W, strain abp1, active compounds read low 0.993 | S. cerevisiae deletion strains, locus YDL005C, strain med2, active compounds read low 0.991 | S. cerevisiae deletion strains, locus YDL035C, strain GPR1, active compounds read low 1.04 | S. cerevisiae deletion strains, locus YDL040C, strain nat1, active compounds read low 0.991 | S. cerevisiae deletion strains, locus YDL074C, strain BRE1, active compounds read low 1.14 | S. cerevisiae deletion strains, locus YDL101C, strain DUN1, active compounds read low 1.05 | S. cerevisiae deletion strains, locus YDL185W, strain tfp1, active compounds read low 1.06 | S. cerevisiae deletion strains, locus YDL192W, strain arf1, active compounds read low 1.07 | S. cerevisiae deletion strains, locus YDR001C, strain nth1, active compounds read low 0.994 | S. cerevisiae deletion strains, locus YDR069C, strain doa4, active compounds read low 0.986 | S. cerevisiae deletion strains, locus YDR101C, strain arx1, active compounds read low 1.03 | S. cerevisiae deletion strains, locus YDR137W, strain rgp1, active compounds read low 1.03 | S. cerevisiae deletion strains, locus YDR159W, strain sac3, active compounds read low 0.999 | S. cerevisiae deletion strains, locus YDR162C, strain NBP2, active compounds read low 1.03 | S. cerevisiae deletion strains, locus YDR195W, strain ref2 0.953 | S. cerevisiae deletion strains, locus YDR297W, strain sur2, active compounds read low 1 | S. cerevisiae deletion strains, locus YDR318W, strain mcm21, active compounds read low 1.04 | S. cerevisiae deletion strains, locus YDR334W, strain swr1, active compounds read low 0.992 | S. cerevisiae deletion strains, locus YDR335W, strain msn5, active compounds read low 0.999 | S. cerevisiae deletion strains, locus YDR388W, active compounds read low 1.04 | S. cerevisiae deletion strains, locus YDR392W, strain spt3, active compounds read low 0.927 | S. cerevisiae deletion strains, locus YDR502C, strain sam2, active compounds read low 1.06 | S. cerevisiae deletion strains, locus YEL003W, strain gim4, active compounds read low 0.994 | S. cerevisiae deletion strains, locus YEL037C, strain rad23, active compounds read low 0.991 | S. cerevisiae deletion strains, locus YEL061C, strain CIN8 (second series), active compounds read low 0.999 | S. cerevisiae deletion strains, locus YEL061C, strain CIN8, active compounds read low 1.02 | S. cerevisiae deletion strains, locus YER015W, strain faa2, active compounds read low 0.987 | S. cerevisiae deletion strains, locus YER016W, strain bim1, active compounds read low 0.991 | S. cerevisiae deletion strains, locus YER110C, active compounds read low 1.06 | S. cerevisiae deletion strains, locus YER111C, strain swi4, active compounds read low 0.999 | S. cerevisiae deletion strains, locus YER155C, strain BEM2 (second series), active compounds read low 0.993 | S. cerevisiae deletion strains, locus YER155C, strain BEM2, active compounds read low 1.04 | S. cerevisiae deletion strains, locus YER167W, strain BCK2, active compounds read low 1.03 | S. cerevisiae deletion strains, locus YFR010W, strain ubp6, active compounds read low 0.993 | S. cerevisiae deletion strains, locus YGL078C, strain dbp3, active compounds read low 1.04 | S. cerevisiae deletion strains, locus YGL086W, strain mad1, active compounds read low 1.04 | S. cerevisiae deletion strains, locus YGL167C, strain pmr1, active compounds read low 0.993 | S. cerevisiae deletion strains, locus YGL173C, strain kem1, active compounds read low 0.998 | S. cerevisiae deletion strains, locus YGL227W, strain vid30, active compounds read low 0.982 | S. cerevisiae deletion strains, locus YGL240W, strain doc1, active compounds read low 0.977 | S. cerevisiae deletion strains, locus YGL248W, strain PDE1, active compounds read low 1.08 | S. cerevisiae deletion strains, locus YGL253W, strain hxk2, active compounds read low 1 | S. cerevisiae deletion strains, locus YGR135W, strain pre9, active compounds read low 1.09 | S. cerevisiae deletion strains, locus YGR252W, strain gcn5, active compounds read low 1.17 | S. cerevisiae deletion strains, locus YHR013C, strain ard1, active compounds read low 0.958 | S. cerevisiae deletion strains, locus YHR027C, strain rpn1, active compounds read low 1 | S. cerevisiae deletion strains, locus YHR079C, strain IRE1 (second series), active compounds read low 1.05 | S. cerevisiae deletion strains, locus YHR094C, strain hxt1, active compounds read low 1.03 | S. cerevisiae deletion strains, locus YHR129C, strain ARP1, active compounds read low 1.05 | S. cerevisiae deletion strains, locus YHR142W, strain chs7, active compounds read low 1.03 | S. cerevisiae deletion strains, locus YHR200W, strain rpn10, active compounds read low 1.05 | S. cerevisiae deletion strains, locus YIL066C, strain RNR3, active compounds read low 1.05 | S. cerevisiae deletion strains, locus YIL073C, strain SPO22, active compounds read low 1.16 | S. cerevisiae deletion strains, locus YIL125W, strain kgd1, active compounds read low 1.02 | S. cerevisiae deletion strains, locus YIR030C, strain dcg1, active compounds read low 1.03 | S. cerevisiae deletion strains, locus YJL092W, strain hpr5, active compounds read low 0.993 | S. cerevisiae deletion strains, locus YJL095W, strain BCK1 (second series), active compounds read low 0.998 | S. cerevisiae deletion strains, locus YJL095W, strain BCK1, active compounds read low 1.12 | S. cerevisiae deletion strains, locus YJL115W, strain asf1, active compounds read low 0.984 | S. cerevisiae deletion strains, locus YJL129C, strain trk1, active compounds read low 0.999 | S. cerevisiae deletion strains, locus YJL134W, strain LCB3, active compounds read low 1.03 | S. cerevisiae deletion strains, locus YJL154C, strain vps35, active compounds read low 0.997 | S. cerevisiae deletion strains, locus YJL164C, strain tpk1, active compounds read low 0.974 | S. cerevisiae deletion strains, locus YJL166W, strain qcr8, active compounds read low 0.986 | S. cerevisiae deletion strains, locus YJL168C, strain set2, active compounds read low 1.06 | S. cerevisiae deletion strains, locus YJL187C, strain SWE1 (second series), active compounds read low 1.07 | S. cerevisiae deletion strains, locus YJL187C, strain SWE1, active compounds read low 1 | S. cerevisiae deletion strains, locus YJR075W, strain HOC1, active compounds read low 1.05 | S. cerevisiae deletion strains, locus YKL009W, strain mrt4, active compounds read low 1.05 | S. cerevisiae deletion strains, locus YKL068W, active compounds read low 1.02 | S. cerevisiae deletion strains, locus YKL085W, strain MDH1 (second series), active compounds read low 1.01 | S. cerevisiae deletion strains, locus YKL085W, strain MDH1, active compounds read low 1.01 | S. cerevisiae deletion strains, locus YKL160W, strain elf1, active compounds read low 1.01 | S. cerevisiae deletion strains, locus YKL190W, strain CNB1, active compounds read low 0.999 | S. cerevisiae deletion strains, locus YKR001C, strain vps1, active compounds read low 1.08 | S. cerevisiae deletion strains, locus YKR026C, strain gcn3, active compounds read low 0.968 | S. cerevisiae deletion strains, locus YKR091W, strain srl3, active compounds read low 0.996 | S. cerevisiae deletion strains, locus YLL001W, strain dnm1, active compounds read low 1.01 | S. cerevisiae deletion strains, locus YLL026W, active compounds read low 0.985 | S. cerevisiae deletion strains, locus YLL041C, strain sdh2, active compounds read low 1 | S. cerevisiae deletion strains, locus YLR027C, strain aat2, active compounds read low 0.995 | S. cerevisiae deletion strains, locus YLR039C, strain RIC1, active compounds read low 1.24 | S. cerevisiae deletion strains, locus YLR058C, strain SHM2, active compounds read low 1.04 | S. cerevisiae deletion strains, locus YLR102C, strain apc9, active compounds read low 1.03 | S. cerevisiae deletion strains, locus YLR221C, strain rsa3, active compounds read low 1 | S. cerevisiae deletion strains, locus YLR258W, strain gsy2, active compounds read low 0.993 | S. cerevisiae deletion strains, locus YLR262C, strain YPT6 (second series), active compounds read low 0.993 | S. cerevisiae deletion strains, locus YLR268W, strain sec22, active compounds read low 1.04 | S. cerevisiae deletion strains, locus YLR320W, strain mms22, active compounds read low 0.975 | S. cerevisiae deletion strains, locus YLR330W, strain CHS5, active compounds read low 1.04 | S. cerevisiae deletion strains, locus YLR342W, strain FKS1 (second series), active compounds read low 1.06 | S. cerevisiae deletion strains, locus YLR342W, strain FKS1, active compounds read low 0.989 | S. cerevisiae deletion strains, locus YLR357W, strain rsc2, active compounds read low 0.979 | S. cerevisiae deletion strains, locus YLR370C, strain arc18, active compounds read low 0.999 | S. cerevisiae deletion strains, locus YLR371W, strain rom2, active compounds read low 1.08 | S. cerevisiae deletion strains, locus YLR384C, strain iki3, active compounds read low 1.01 | S. cerevisiae deletion strains, locus YLR418C, strain cdc73, active compounds read low 1.15 | S. cerevisiae deletion strains, locus YML016C, strain PPZ1, active compounds read low 1.02 | S. cerevisiae deletion strains, locus YML032C, strain rad52, active compounds read low 1.04 | S. cerevisiae deletion strains, locus YML120C, strain ndi1, active compounds read low 1.01 | S. cerevisiae deletion strains, locus YML124C, strain tub3, active compounds read low 1.03 | S. cerevisiae deletion strains, locus YMR058W, strain fet3, active compounds read low 0.999 | S. cerevisiae deletion strains, locus YMR078C, strain ctf18, active compounds read low 1.04 | S. cerevisiae deletion strains, locus YMR125W, strain sto1, active compounds read low 0.978 | S. cerevisiae deletion strains, locus YMR129W, active compounds read low 0.997 | S. cerevisiae deletion strains, locus YMR205C, strain PFK2, active compounds read low 0.973 | S. cerevisiae deletion strains, locus YMR223W, strain ubp8, active compounds read low 1.06 | S. cerevisiae deletion strains, locus YMR231W, strain pep5, active compounds read low 0.998 | S. cerevisiae deletion strains, locus YMR307W, strain GAS1, active compounds read low 1.16 | S. cerevisiae deletion strains, locus YNL067W, strain RPL9B, active compounds read low 0.984 | S. cerevisiae deletion strains, locus YNL071W, strain lat1, active compounds read low 1.01 | S. cerevisiae deletion strains, locus YNL128W, strain TEP1, active compounds read low 0.999 | S. cerevisiae deletion strains, locus YNL209W, strain ssb2, active compounds read low 1 | S. cerevisiae deletion strains, locus YNL233W, strain BNI4, active compounds read low 1.07 | S. cerevisiae deletion strains, locus YNL248C, strain rpa49, active compounds read low 1.01 | S. cerevisiae deletion strains, locus YNL250W, strain rad50, active compounds read low 1.05 | S. cerevisiae deletion strains, locus YNL271C, strain bni1, active compounds read low 1.03 | S. cerevisiae deletion strains, locus YNL298W, strain CLA4, active compounds read low 1.04 | S. cerevisiae deletion strains, locus YNL307C, strain MCK1, active compounds read low 1.06 | S. cerevisiae deletion strains, locus YNL322C, strain KRE1 (second series), active compounds read low 0.985 | S. cerevisiae deletion strains, locus YNR049C, strain mso1, active compounds read low 0.991 | S. cerevisiae deletion strains, locus YNR052C, strain pop2, active compounds read low 1.06 | S. cerevisiae deletion strains, locus YOL006C, strain TOP1, active compounds read low 1.32 | S. cerevisiae deletion strains, locus YOL012C, strain htz1 1.34 | S. cerevisiae deletion strains, locus YOL147C, strain pex11, active compounds read low 1.03 | S. cerevisiae deletion strains, locus YOR001W, strain rrp6, active compounds read low 0.994 | S. cerevisiae deletion strains, locus YOR061W, strain CKA2, active compounds read low 1.04 | S. cerevisiae deletion strains, locus YOR069W, strain VPS5, active compounds read low 1.03 | S. cerevisiae deletion strains, locus YOR070C, strain gyp1, active compounds read low 0.996 | S. cerevisiae deletion strains, locus YOR080W, strain dia2, active compounds read low 0.989 | S. cerevisiae deletion strains, locus YOR083W, strain WHI5, active compounds read low 1.02 | S. cerevisiae deletion strains, locus YOR106W, strain vam3, active compounds read low 1 | S. cerevisiae deletion strains, locus YOR136W, strain idh2, active compounds read low 1.04 | S. cerevisiae deletion strains, locus YOR144C, strain elg1, active compounds read low 1.04 | S. cerevisiae deletion strains, locus YOR184W, strain ser1, active compounds read low 1.05 | S. cerevisiae deletion strains, locus YOR265W, strain rbl2, active compounds read low 0.993 | S. cerevisiae deletion strains, locus YOR270C, strain vph1, active compounds read low 1.01 | S. cerevisiae deletion strains, locus YOR290C, strain snf2, active compounds read low 0.954 | S. cerevisiae deletion strains, locus YOR316C, strain cot1, active compounds read low 1.05 | S. cerevisiae deletion strains, locus YPL051W, strain arl3, active compounds read low 1 | S. cerevisiae deletion strains, locus YPL055C, strain LGE1, active compounds read low 1.07 | S. cerevisiae deletion strains, locus YPL078C, strain atp4, active compounds read low 1.01 | S. cerevisiae deletion strains, locus YPL106C, strain sse1, active compounds read low 0.975 | S. cerevisiae deletion strains, locus YPL240C, strain hsp82, active compounds read low 0.99 | S. cerevisiae deletion strains, locus YPR119W, strain clb2, active compounds read low 1.04 | S. cerevisiae deletion strains, locus YPR141C, strain kar3, active compounds read low 1.04 | S. cerevisiae deletion strains, locus YPR163C, strain tif3, active compounds read low 1.05 | S. cerevisiae deletion strains, locus YPR167C, strain met16, active compounds read low 1.07 | S. cerevisiae deletion strains, strain wtn01, active compounds read low 1.04 | S. cerevisiae strains, strain wild type, active compounds read low 1.04

Source: PubChem BioAssay AID1159580 (chemical genetic matrix, 2015)
